Paper PMC7862700, “An all-to-all approach to the identification of sequence-specific readers for epigenetic DNA modifications on cytosine”

Legend:
Test in all cases: DAPPL (digital affinity profiling via proximity ligation, sequencing); 10 mM Tris-HCl pH 7.5, 50 mM NaCl, 1 mM DTT, 4% glycerol, room temperature, 30 min; GST-TFs on glutathione beads, 16-mer random dsDNA library, 0.1% formaldehyde crosslink after washing; high values mean tight binding
[1] = biological target: T1, FLI1 (Homo sapiens, UniProt Q01543 1-452); conditions: protein: recombinant; tags: N-terminal GST; dsDNA, one strand shown
T1 sequence: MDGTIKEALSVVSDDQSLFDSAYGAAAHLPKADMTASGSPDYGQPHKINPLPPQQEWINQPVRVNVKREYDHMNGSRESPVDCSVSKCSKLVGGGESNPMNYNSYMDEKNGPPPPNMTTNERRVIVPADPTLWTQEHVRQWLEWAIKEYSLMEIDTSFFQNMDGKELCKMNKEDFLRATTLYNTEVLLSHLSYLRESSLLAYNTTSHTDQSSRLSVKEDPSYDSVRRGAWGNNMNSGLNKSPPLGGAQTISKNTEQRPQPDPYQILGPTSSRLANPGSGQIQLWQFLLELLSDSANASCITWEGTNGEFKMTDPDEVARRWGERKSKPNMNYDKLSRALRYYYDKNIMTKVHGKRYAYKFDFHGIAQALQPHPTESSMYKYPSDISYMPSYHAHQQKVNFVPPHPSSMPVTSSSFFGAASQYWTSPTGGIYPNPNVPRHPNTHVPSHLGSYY
Method in brief: (§1)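 Human transcription factors carrying a GST fusion were produced in yeast, bound to glutathione beads, tagged with DNA barcodes and pooled together with a tag-only sample. Each pool was held with 200 nmole of a random double-stranded 16-mer DNA library in Tris/NaCl/DTT/glycerol buffer for 30 min at room temperature, then washed, crosslinked in 0.1% formaldehyde, proximity-ligated with BsaI/T4 ligase (1 h, 37 °C), PCR-amplified and sequenced on an Illumina NextSeq500. Binding signal is the read frequency of each hexamer for a given factor divided by its frequency in the tag-only sample.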

[2] = biological target: T2, ELK1 (Homo sapiens, UniProt P19419 1-428); conditions: protein: recombinant; tags: N-terminal GST; dsDNA, one strand shown
T2 sequence: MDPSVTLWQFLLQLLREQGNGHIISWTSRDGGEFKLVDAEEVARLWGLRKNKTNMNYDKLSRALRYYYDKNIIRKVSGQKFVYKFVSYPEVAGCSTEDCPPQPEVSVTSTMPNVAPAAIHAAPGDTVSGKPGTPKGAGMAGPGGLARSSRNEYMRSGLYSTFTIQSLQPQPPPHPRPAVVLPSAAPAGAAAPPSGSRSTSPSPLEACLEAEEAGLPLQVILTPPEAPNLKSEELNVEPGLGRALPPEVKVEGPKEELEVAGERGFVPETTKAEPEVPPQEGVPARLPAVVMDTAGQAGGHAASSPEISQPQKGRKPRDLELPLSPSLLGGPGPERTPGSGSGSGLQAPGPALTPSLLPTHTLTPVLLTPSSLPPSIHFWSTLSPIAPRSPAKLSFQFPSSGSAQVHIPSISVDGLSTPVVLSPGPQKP
Method in brief: as §1

[3] = biological target: T3, GABPA (Homo sapiens, UniProt Q06546 1-454); conditions: protein: recombinant; tags: N-terminal GST; dsDNA, one strand shown
T3 sequence: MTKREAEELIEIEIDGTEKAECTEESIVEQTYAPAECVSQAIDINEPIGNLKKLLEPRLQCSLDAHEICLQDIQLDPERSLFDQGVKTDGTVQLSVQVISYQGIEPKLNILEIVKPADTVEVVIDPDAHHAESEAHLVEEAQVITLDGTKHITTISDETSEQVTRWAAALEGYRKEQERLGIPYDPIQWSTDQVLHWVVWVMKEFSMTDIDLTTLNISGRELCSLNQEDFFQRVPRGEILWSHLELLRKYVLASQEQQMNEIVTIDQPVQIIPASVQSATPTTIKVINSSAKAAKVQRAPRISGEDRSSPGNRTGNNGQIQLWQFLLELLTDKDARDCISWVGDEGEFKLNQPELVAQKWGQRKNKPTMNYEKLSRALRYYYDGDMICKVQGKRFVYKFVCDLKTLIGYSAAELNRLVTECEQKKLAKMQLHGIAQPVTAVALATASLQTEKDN
Method in brief: as §1

[4] = biological target: T4, ERG (Homo sapiens, UniProt P11308 1-479); conditions: protein: recombinant; tags: N-terminal GST; dsDNA, one strand shown
T4 sequence: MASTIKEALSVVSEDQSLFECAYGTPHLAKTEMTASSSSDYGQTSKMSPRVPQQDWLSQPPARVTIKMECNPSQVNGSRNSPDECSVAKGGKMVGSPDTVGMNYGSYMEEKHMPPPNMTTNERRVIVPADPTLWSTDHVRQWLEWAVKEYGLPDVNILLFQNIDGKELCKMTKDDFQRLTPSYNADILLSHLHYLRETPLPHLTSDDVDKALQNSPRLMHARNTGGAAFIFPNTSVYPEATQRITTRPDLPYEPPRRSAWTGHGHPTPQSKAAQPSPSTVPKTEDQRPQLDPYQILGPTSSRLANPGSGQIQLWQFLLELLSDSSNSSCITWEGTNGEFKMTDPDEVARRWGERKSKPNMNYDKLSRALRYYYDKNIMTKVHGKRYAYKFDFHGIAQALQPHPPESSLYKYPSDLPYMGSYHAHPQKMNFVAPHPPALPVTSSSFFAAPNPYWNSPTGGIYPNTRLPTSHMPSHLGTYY
Method in brief: as §1

[5] = biological target: ELF1 (Homo sapiens, UniProt P32519 1-619); conditions: protein: recombinant; tags: N-terminal GST; dsDNA, one strand shown
Chain of ELF1 (P32519 whole entry): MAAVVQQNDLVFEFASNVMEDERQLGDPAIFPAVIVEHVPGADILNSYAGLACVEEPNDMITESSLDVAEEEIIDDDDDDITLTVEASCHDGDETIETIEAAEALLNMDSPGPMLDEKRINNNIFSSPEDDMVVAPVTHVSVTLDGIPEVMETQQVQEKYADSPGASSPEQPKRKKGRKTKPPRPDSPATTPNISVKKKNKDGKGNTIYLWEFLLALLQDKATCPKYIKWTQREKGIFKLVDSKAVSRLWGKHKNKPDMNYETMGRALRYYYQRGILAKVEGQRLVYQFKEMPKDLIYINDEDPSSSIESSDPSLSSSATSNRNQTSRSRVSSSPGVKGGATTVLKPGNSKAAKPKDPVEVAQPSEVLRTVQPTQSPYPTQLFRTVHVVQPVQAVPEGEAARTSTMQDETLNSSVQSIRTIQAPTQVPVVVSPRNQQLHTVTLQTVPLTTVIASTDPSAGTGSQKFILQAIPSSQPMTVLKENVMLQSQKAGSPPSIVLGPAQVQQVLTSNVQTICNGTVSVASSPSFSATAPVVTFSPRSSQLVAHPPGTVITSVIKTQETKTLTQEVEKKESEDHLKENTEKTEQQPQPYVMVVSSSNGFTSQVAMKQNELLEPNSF
Method in brief: as §1

[6] = biological target: T5, EHF (Homo sapiens, UniProt Q9NZC4 1-300); conditions: protein: recombinant; tags: N-terminal GST; dsDNA, one strand shown
T5 sequence: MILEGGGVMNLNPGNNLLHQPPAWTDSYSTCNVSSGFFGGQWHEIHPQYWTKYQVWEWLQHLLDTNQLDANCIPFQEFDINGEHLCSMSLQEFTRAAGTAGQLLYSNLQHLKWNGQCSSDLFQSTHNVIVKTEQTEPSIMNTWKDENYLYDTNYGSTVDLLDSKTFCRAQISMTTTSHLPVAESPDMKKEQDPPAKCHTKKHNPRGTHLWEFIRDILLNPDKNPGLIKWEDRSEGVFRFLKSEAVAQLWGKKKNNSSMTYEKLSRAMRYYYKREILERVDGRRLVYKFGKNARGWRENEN
Method in brief: as §1

[7] = biological target: SPI1 (Homo sapiens, UniProt P17947 1-270); conditions: protein: recombinant; tags: N-terminal GST; dsDNA, one strand shown
Method in brief: as §1

[8] = biological target: SPIB (Homo sapiens, UniProt Q01892 1-262); conditions: protein: recombinant; tags: N-terminal GST; dsDNA, one strand shown
Chain of SPIB (Q01892 whole entry): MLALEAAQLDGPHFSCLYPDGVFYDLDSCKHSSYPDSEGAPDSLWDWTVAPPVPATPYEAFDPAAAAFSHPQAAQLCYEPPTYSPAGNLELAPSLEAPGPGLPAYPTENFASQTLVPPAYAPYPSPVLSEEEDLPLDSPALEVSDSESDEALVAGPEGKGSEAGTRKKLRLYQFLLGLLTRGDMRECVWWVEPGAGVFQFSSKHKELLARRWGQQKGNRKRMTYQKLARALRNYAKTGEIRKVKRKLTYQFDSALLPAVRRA
Method in brief: as §1

[9] = biological target: T6, ELK3 (Homo sapiens, UniProt P41970 1-407); conditions: protein: recombinant; tags: N-terminal GST; dsDNA, one strand shown
T6 sequence: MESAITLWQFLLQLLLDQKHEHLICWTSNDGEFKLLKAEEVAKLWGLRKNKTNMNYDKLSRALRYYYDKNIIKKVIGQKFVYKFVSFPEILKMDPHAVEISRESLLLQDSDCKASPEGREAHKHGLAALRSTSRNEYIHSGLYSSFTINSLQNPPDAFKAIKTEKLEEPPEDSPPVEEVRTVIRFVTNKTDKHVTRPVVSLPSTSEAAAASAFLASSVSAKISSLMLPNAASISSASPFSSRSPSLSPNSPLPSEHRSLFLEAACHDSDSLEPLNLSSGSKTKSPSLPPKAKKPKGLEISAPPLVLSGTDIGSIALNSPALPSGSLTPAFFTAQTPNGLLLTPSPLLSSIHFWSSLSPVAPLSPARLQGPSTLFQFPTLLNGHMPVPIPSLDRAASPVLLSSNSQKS
Method in brief: as §1

[10] = biological target: T7, FEV (Homo sapiens, UniProt Q99581 1-238); conditions: protein: recombinant; tags: N-terminal GST; dsDNA, one strand shown
T7 sequence: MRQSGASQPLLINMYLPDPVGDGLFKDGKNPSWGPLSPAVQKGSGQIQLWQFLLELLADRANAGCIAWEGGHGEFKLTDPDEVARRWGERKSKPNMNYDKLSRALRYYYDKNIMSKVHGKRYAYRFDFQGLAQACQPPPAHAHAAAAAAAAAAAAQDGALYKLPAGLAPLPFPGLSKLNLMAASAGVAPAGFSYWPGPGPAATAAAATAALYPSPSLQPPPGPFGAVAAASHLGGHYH
Method in brief: as §1

[11] = biological target: ETV5 (Homo sapiens, UniProt P41161 1-510); conditions: protein: recombinant; tags: N-terminal GST; dsDNA, one strand shown
Chain of ETV5 (P41161 whole entry): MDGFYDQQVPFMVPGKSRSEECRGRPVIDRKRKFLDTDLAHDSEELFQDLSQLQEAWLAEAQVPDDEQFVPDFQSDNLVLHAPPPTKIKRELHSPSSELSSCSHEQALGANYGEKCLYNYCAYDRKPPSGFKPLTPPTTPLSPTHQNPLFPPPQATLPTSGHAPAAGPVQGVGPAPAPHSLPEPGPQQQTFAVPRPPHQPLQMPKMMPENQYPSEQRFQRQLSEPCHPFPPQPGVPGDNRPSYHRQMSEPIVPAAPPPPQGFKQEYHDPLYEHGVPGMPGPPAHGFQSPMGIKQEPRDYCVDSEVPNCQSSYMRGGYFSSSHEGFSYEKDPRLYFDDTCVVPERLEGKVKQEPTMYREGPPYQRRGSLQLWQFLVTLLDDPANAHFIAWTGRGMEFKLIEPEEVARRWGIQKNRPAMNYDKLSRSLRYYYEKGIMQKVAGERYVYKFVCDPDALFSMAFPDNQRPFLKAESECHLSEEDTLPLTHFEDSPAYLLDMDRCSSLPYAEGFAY
Method in brief: as §1

[12] = biological target: HSF1 (Homo sapiens, UniProt Q00613 1-529); conditions: protein: recombinant; tags: N-terminal GST; chain copies: 3; dsDNA, one strand shown
Chain of HSF1 (Q00613 whole entry): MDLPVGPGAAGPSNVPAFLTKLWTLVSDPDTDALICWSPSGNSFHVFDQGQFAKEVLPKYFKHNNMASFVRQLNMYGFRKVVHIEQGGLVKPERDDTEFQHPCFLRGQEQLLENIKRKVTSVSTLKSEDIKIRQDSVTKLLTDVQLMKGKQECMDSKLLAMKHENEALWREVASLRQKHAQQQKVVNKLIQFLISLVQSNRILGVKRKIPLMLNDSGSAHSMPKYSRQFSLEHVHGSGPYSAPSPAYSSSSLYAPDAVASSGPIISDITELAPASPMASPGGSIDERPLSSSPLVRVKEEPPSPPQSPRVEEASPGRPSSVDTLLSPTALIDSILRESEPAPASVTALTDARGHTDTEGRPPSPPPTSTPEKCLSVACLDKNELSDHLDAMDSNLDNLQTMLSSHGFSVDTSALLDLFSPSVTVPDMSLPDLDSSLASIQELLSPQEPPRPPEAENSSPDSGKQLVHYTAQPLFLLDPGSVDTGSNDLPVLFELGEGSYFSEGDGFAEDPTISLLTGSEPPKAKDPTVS
Method in brief: as §1

[13] = biological target: T8, SPIC (Homo sapiens, UniProt Q8N5J4 1-248); conditions: protein: recombinant; tags: N-terminal GST; dsDNA, one strand shown
T8 sequence: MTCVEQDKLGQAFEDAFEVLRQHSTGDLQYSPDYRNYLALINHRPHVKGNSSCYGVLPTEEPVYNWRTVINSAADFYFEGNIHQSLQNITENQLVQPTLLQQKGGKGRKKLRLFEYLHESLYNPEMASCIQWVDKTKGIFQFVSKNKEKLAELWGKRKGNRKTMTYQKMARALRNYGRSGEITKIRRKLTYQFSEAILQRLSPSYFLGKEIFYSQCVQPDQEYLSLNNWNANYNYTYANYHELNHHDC
Method in brief: as §1

[14] = biological target: ELF4 (Homo sapiens, UniProt Q99607 1-663); conditions: protein: recombinant; tags: N-terminal GST; dsDNA, one strand shown
Chain of ELF4 (Q99607 whole entry): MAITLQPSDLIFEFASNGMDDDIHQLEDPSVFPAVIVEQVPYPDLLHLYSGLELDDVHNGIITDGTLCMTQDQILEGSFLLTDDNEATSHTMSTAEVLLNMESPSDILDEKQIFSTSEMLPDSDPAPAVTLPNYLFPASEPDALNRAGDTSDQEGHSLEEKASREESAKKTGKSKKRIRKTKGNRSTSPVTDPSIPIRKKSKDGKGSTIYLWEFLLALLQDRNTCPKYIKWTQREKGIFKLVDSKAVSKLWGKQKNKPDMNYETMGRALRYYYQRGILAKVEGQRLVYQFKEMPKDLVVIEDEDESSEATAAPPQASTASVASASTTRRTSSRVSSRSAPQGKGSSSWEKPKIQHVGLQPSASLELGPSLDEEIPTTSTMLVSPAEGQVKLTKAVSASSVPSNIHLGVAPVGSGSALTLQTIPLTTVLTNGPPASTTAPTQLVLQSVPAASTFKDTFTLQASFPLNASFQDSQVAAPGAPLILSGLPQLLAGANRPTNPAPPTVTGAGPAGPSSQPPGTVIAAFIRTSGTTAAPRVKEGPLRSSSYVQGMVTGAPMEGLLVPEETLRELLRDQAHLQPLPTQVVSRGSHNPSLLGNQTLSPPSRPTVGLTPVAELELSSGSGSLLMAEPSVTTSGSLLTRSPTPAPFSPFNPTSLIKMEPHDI
Method in brief: as §1

[15] = biological target: T9, ELK4 (Homo sapiens, UniProt P28324-2 1-405); conditions: protein: recombinant; tags: N-terminal GST; dsDNA, one strand shown
T9 sequence: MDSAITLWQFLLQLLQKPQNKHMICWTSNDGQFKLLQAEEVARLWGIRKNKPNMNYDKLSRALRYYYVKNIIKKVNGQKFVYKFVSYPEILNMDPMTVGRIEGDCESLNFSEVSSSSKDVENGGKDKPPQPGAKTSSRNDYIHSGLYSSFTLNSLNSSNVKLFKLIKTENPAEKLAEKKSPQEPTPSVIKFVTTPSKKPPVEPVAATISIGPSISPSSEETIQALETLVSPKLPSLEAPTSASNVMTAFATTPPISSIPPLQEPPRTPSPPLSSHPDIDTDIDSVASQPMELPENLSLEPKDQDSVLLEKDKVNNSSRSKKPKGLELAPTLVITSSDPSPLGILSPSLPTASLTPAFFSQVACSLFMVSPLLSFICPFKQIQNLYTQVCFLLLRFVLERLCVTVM
Method in brief: as §1

[16] = biological target: T10, ETV2 (Homo sapiens, UniProt O00321 1-342); conditions: protein: recombinant; tags: N-terminal GST; dsDNA, one strand shown
T10 sequence: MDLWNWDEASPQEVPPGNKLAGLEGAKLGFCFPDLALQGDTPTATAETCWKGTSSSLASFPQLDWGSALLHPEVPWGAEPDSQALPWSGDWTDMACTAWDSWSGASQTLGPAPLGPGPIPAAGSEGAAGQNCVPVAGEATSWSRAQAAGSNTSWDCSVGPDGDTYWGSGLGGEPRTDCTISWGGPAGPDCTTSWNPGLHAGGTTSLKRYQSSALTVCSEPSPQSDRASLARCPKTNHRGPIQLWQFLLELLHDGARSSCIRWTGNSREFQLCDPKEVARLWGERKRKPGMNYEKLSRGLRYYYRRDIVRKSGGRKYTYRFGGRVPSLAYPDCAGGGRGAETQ
Method in brief: as §1

[17] = biological target: T11, ELF3 (Homo sapiens, UniProt P78545 1-371); conditions: protein: recombinant; tags: N-terminal GST; dsDNA, one strand shown
T11 sequence: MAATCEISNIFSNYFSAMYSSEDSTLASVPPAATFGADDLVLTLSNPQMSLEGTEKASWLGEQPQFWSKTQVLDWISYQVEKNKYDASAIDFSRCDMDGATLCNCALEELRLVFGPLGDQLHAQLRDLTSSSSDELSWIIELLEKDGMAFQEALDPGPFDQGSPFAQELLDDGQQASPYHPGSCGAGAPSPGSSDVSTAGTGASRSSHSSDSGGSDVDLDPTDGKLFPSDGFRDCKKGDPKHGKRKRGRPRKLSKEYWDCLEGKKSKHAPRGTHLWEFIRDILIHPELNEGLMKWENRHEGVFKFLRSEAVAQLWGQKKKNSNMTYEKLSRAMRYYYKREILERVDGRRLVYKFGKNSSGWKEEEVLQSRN
Method in brief: as §1

[18] = biological target: ETV1 (Homo sapiens, UniProt P50549 1-477); conditions: protein: recombinant; tags: N-terminal GST; dsDNA, one strand shown
Chain of ETV1 (P50549 whole entry): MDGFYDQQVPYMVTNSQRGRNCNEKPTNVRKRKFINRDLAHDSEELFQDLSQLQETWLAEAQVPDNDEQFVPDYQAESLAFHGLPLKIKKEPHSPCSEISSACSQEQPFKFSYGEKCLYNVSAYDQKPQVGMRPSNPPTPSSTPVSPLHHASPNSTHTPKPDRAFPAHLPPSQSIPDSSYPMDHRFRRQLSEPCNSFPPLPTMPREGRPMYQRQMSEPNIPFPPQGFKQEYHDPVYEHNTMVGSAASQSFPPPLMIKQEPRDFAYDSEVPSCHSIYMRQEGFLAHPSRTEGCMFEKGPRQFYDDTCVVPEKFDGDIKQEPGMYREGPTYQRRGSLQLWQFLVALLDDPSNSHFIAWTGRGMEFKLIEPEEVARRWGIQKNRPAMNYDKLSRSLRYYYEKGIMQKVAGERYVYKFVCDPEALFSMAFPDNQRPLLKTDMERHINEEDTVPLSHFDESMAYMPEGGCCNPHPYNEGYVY
Method in brief: as §1

AACTTG
binding signal [1]: 1.26 fold enrichment (6-mer frequency, TF over GST control)
binding signal [2]: 1.2 fold enrichment (6-mer frequency, TF over GST control)
binding signal [3]: 1.18 fold enrichment (6-mer frequency, TF over GST control)
binding signal [4]: 1.11 fold enrichment (6-mer frequency, TF over GST control)
binding signal [5]: 1.21 fold enrichment (6-mer frequency, TF over GST control)
binding signal [6]: 1.14 fold enrichment (6-mer frequency, TF over GST control)
binding signal [7]: 1.15 fold enrichment (6-mer frequency, TF over GST control)
binding signal [8]: 1.19 fold enrichment (6-mer frequency, TF over GST control)
binding signal [9]: 1.08 fold enrichment (6-mer frequency, TF over GST control)
binding signal [10]: 1.17 fold enrichment (6-mer frequency, TF over GST control)
binding signal [11]: 1.14 fold enrichment (6-mer frequency, TF over GST control)
binding signal [12]: 1.09 fold enrichment (6-mer frequency, TF over GST control)
binding signal [13]: 1.27 fold enrichment (6-mer frequency, TF over GST control)
binding signal [14]: 1.28 fold enrichment (6-mer frequency, TF over GST control)
binding signal [15]: 1.11 fold enrichment (6-mer frequency, TF over GST control)
binding signal [16]: 1.12 fold enrichment (6-mer frequency, TF over GST control)
binding signal [17]: 1.19 fold enrichment (6-mer frequency, TF over GST control)
binding signal [18]: 1.05 fold enrichment (6-mer frequency, TF over GST control)
